Screening results from PubChem BioAssay.
This is a sample that favours compounds with a hit; in the whole collection about 19% have one here.
DT40 TDP1 CPT – growth inhibition of DT40 Tdp1-/-;hTDP1 cells with camptothecin (screen for TDP1 inhibitors); chicken DT40 Tdp1-/-;hTDP1 cells + 20 nM CPT, ATP luminescence, 48 h; Potency, µM (doses to about 46.2 µM), hits mostly inhibitors; 420,000 tested, 12% active; AID 686979; also: nearly all actives have a fitted effect of over 55% in size
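Chicken DT40 Tdp1-/- cells stably complemented with human TDP1 were seeded at 400 cells/well in medium containing 20 nM camptothecin, exposed to pin-transferred compounds, and grown at 37 °C for at least 48 hr. Viability was read as ATP luminescence.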
TDP1 cell noCPT – qHTS for Inhibitors of human tyrosyl-DNA phosphodiesterase 1 (TDP1): qHTS in cells in absence of CPT. DT40 Tdp1-/- hTDP1 cells, no CPT, ATP luminescence, 48 h. Potency, µM (doses to about 46.2 µM), actives largely listed as inhibitors. 420,000 tested, 15% active. AID 686978, 2013; also: nearly all actives have a fitted effect of over 55% in size
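A cellular qHTS used chicken DT40 cells lacking endogenous Tdp1 but carrying stably transfected human TDP1. Compounds were applied without camptothecin, and cell growth kinetics were judged by ATP-dependent luminescence after ≥48 hr.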
ELG1 repair inh – inhibitors of ELG1-dependent DNA repair in HEK293T cells | HEK293T ELG1-luciferase reporter, luminescence, 16 h; DNA damage induced by 5-fluorouridine | Potency, µM (doses to about 46.1 µM), most hits filed as inhibitors | 330,000 tested, 2.3% active | AID 504467; also: nearly all actives have a fitted effect of over 55% in size
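Overnight (16 hr) co-exposure of 2,000 cells/well to 5-fluorouridine and compound at 37 °C preceded detection. Luciferase was quantified via ONE-Glo luminescence; loss of signal denotes inhibition.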
HT1080NT lethal – kills 2HG-producing HT-1080-NT fibrosarcoma cells; 360,000 tested, 1.6% active; Potency, µM (doses to about 46.1 µM), actives largely listed as cytotoxic; HT-1080-NT fibrosarcoma viability, CellTiter-Glo ATP luminescence, 48 h;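 also: NT is the 2HG producing partner of a matched IDH1 knockdown line; nearly all actives have a fitted effect of over 55% in size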
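Toxicity toward the 2HG-producing NT line was scored as %Activity, normalised to DMSO and no-cell wells, from CellTiter-Glo luminescence after 48 hours' treatment.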
HT1080 IDH1KD tx – HT-1080 IDH1 knockdown cell toxicity (counter line). HT-1080 IDH1 knockdown viability, ATP luminescence, 48 h. Potency, µM (highest dose often 46.1 µM), usual class: cytotoxic. 360,000 tested, 2% active
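Using the IDH1-knockdown HT-1080 line run in the same batch and compound series as the NT line, viability after 48 h at 37 °C was determined by CellTiter-Glo luminescence and expressed as % activity.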
IL-1B inflam inh – blocks inflammasome-driven IL-1 beta release | THP-1 LPS/ATP IL-1B secretion, AlphaLISA, 16 h; hits give low values | activity change, % at 57.5 µM | 360,000 tested, 4.7% active; in the data active = activity change below about -50%; inconclusive = mostly about -30% to -49%
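THP-1 cells pretreated 1 hr with compounds (up to 57.5 uM final), then stimulated with LPS (250 ng/mL final) plus ATP (1.25 mM final); secreted IL-1B measured by AlphaLISA after 16 hr, decreased signal indicating inhibition.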
Hits are given with their value. Unless noted, calls follow the shape of the dose curve; as a rule, active = well fitted curve in the direction sought with a large enough effect; inconclusive = small, poorly fitted or top-dose-only effect, or another doubt; inactive = no such curve, though single readings can be large; an effect the other way counts as inactive or inconclusive.

Results for O=C(CN1CCN(c2ccccc2)CC1)Nc1ccc2c(c1)OCCO2 ?
DT40 TDP1 CPT: inactive; TDP1 cell noCPT: inactive; ELG1 repair inh: inactive; HT1080NT lethal: inactive; HT1080 IDH1KD tx: inactive; IL-1B inflam inh: inactive

What do the screens show for `O=C(OC1CCOC1=O)c1ccc(Cl)c(S(=O)(=O)N2CCOCC2)c1` (stereo unspecified)?
DT40 TDP1 CPT: inactive; TDP1 cell noCPT: inactive; ELG1 repair inh: inactive; HT1080NT lethal: inactive; HT1080 IDH1KD tx: inactive; IL-1B inflam inh: inactive

Results for O=C(Nc1cccc(C(F)(F)F)c1)C1Cc2c(-c3ccco3)ccnc2O1 (stereo unspecified) ?
DT40 TDP1 CPT: 16µM; TDP1 cell noCPT: inconclusive; HT1080NT lethal: inactive; HT1080 IDH1KD tx: inactive

How did CCc1nnc(N/N=C/c2c(F)cccc2Cl)n1N do in these assays?
DT40 TDP1 CPT: inconclusive; TDP1 cell noCPT: inactive; ELG1 repair inh: inactive; HT1080NT lethal: inconclusive; HT1080 IDH1KD tx: inconclusive; IL-1B inflam inh: inactive

Results for CC1(C)CC2(CC(c3cccs3)c3cc(Cl)c(O)cc3O2)NC(=S)N1 (stereo unspecified) ?
DT40 TDP1 CPT: 8.2µM; TDP1 cell noCPT: 7.31µM; ELG1 repair inh: inactive; HT1080NT lethal: inactive; HT1080 IDH1KD tx: inactive; IL-1B inflam inh: inactive

How did COc1ccc(C(=O)N2c3nc(-c4ccco4)nn3C3(CCCCC3)[C@@H]3CCCC[C@@H]32)cc1OC do in these assays?
DT40 TDP1 CPT: 16.4µM; TDP1 cell noCPT: inconclusive

What do the screens show for `O=C1C=C(OCCF)CC(c2ccccc2C(F)(F)F)O1` (stereo unspecified)?
DT40 TDP1 CPT: inactive; TDP1 cell noCPT: inactive; HT1080NT lethal: inactive; HT1080 IDH1KD tx: inactive; IL-1B inflam inh: inactive

Results for COc1ccc(CNC(=O)C(c2ccncc2)N(C(=O)Cc2cccs2)c2ccccc2)cc1 (stereo unspecified) ?
DT40 TDP1 CPT: inconclusive; TDP1 cell noCPT: inconclusive; ELG1 repair inh: inactive; HT1080NT lethal: inactive; HT1080 IDH1KD tx: inactive; IL-1B inflam inh: inactive

How did COc1ccc(-c2nn(C)c3sc(C(=O)N4CCN(c5cc(Cl)ccc5C)CC4)cc23)cc1OC do in these assays?
DT40 TDP1 CPT: 15µM; TDP1 cell noCPT: 18µM

Results for CCCCN(C(=O)c1cc(-c2ccncc2)nc2ccccc12)c1c(N)n(CC(C)C)c(=O)[nH]c1=O ?
DT40 TDP1 CPT: inactive; TDP1 cell noCPT: inactive; ELG1 repair inh: inactive; HT1080NT lethal: inactive; HT1080 IDH1KD tx: inactive; IL-1B inflam inh: inactive

What do the screens show for `O=C(Nc1cccc(Cl)c1)C1CCCN(c2ncnc3c2nc2n3CCCCC2)C1` (stereo unspecified)?
DT40 TDP1 CPT: 5.2µM; TDP1 cell noCPT: inconclusive

Results for Clc1ccc(-n2ncc3c(NC4CCCC4)ncnc32)cc1 ?
DT40 TDP1 CPT: 16µM; TDP1 cell noCPT: 16µM

Results for CCOC(=O)CSc1cccc2cccnc12 ?
DT40 TDP1 CPT: 5.8µM; TDP1 cell noCPT: 5.8µM; ELG1 repair inh: inconclusive; HT1080NT lethal: inactive; HT1080 IDH1KD tx: inconclusive; IL-1B inflam inh: inactive

How did O=C(O)c1ccc(N/N=C/c2cn(Cc3ccc(F)cc3)c3ccccc23)cc1 do in these assays?
DT40 TDP1 CPT: inconclusive; TDP1 cell noCPT: inconclusive; ELG1 repair inh: inconclusive; HT1080NT lethal: inactive; HT1080 IDH1KD tx: inactive; IL-1B inflam inh: inactive

What do the screens show for `Cn1cccc1-c1cc2n(n1)CCC(=O)N2CCCC(=O)NCc1ccc(F)cc1`?
DT40 TDP1 CPT: inactive; TDP1 cell noCPT: inactive

What do the screens show for `CC(=O)N/N=C/c1cc([N+](=O)[O-])ccc1OCCOc1ccccc1`?
DT40 TDP1 CPT: inconclusive; TDP1 cell noCPT: 16µM; ELG1 repair inh: inconclusive; HT1080NT lethal: inactive; HT1080 IDH1KD tx: inactive; IL-1B inflam inh: inactive

How did COC(=O)[C@]12CCCCC=C1N(Cc1ccc(Cl)cc1Cl)C(=O)[C@H](CC(=O)N1CCN(C(=O)c3ccco3)CC1)C2 do in these assays?
DT40 TDP1 CPT: inconclusive; TDP1 cell noCPT: inconclusive; HT1080NT lethal: inconclusive; HT1080 IDH1KD tx: inconclusive; IL-1B inflam inh: inactive

How did C[C@]1(CO)CCC[C@@]2(C)C1CC[C@@H](CO)[C@@H]2CCc1ccoc1 (stereo partly specified) do in these assays?
DT40 TDP1 CPT: inconclusive; TDP1 cell noCPT: inconclusive; ELG1 repair inh: inactive; HT1080NT lethal: inactive; HT1080 IDH1KD tx: inactive; IL-1B inflam inh: inactive

How did CCOC(=O)c1[nH]c(C)c(CCC(=O)N2CCN(c3ccc(OC)cc3)CC2)c1C do in these assays?
DT40 TDP1 CPT: inactive; TDP1 cell noCPT: inconclusive

How did C#CCNC(=O)c1csc([C@@H]2O[C@H](CO)[C@@H](O)[C@H]2O)n1 do in these assays?
DT40 TDP1 CPT: 16.4µM; TDP1 cell noCPT: inconclusive; HT1080NT lethal: inactive; HT1080 IDH1KD tx: inconclusive; IL-1B inflam inh: inactive

How did Cc1[nH]c(-c2ccc3c(c2)OCO3)nc1C(=O)O do in these assays?
DT40 TDP1 CPT: 10µM; TDP1 cell noCPT: 18µM; ELG1 repair inh: inactive; HT1080NT lethal: inconclusive; HT1080 IDH1KD tx: inconclusive; IL-1B inflam inh: inactive

How did COc1ccc(Cl)cc1NC(=O)CN(C)S(=O)(=O)c1ccc2c(c1)CCCN2C(C)=O do in these assays?
DT40 TDP1 CPT: 13µM; TDP1 cell noCPT: 8.2µM

What do the screens show for `Cc1ccc(S(=O)(=O)Nc2ccc(NC(=O)c3cccnc3)cc2)cc1`?
DT40 TDP1 CPT: inactive; TDP1 cell noCPT: inactive; ELG1 repair inh: inconclusive; HT1080NT lethal: inactive; HT1080 IDH1KD tx: inactive; IL-1B inflam inh: inactive

How did CCCCN1C(N)=NC[C@@H]1c1ccccc1 do in these assays?
DT40 TDP1 CPT: 16µM; TDP1 cell noCPT: 13µM; HT1080NT lethal: inactive; HT1080 IDH1KD tx: inactive; IL-1B inflam inh: inactive

How did CC(C)c1ccc([C@@H]2O[C@H](C)CC3=C2C(=O)OC(C)(C)O3)cc1 do in these assays?
DT40 TDP1 CPT: inactive; TDP1 cell noCPT: inconclusive; HT1080NT lethal: inactive; HT1080 IDH1KD tx: inactive; IL-1B inflam inh: inactive

How did Cn1nc(C(F)(F)F)c(-c2ccc(F)cc2)c1NC(=O)Nc1ccc(F)cc1 do in these assays?
DT40 TDP1 CPT: 16µM; TDP1 cell noCPT: 15µM; ELG1 repair inh: inactive; HT1080NT lethal: 23µM; HT1080 IDH1KD tx: inconclusive

How did CCn1c(C(=O)N2CCc3ccccc3C2)cc2sccc21 do in these assays?
DT40 TDP1 CPT: inconclusive; TDP1 cell noCPT: inconclusive; ELG1 repair inh: inactive; HT1080NT lethal: inactive; HT1080 IDH1KD tx: inactive; IL-1B inflam inh: inactive

What do the screens show for `CCOc1ccc(-n2c(=O)c3sc4ccccc4c3n(Cc3ccc(F)cc3)c2=O)cc1`?
DT40 TDP1 CPT: inactive; TDP1 cell noCPT: inconclusive

How did O=C(Nc1ccncc1)Nc1cccc(Cl)c1 do in these assays?
DT40 TDP1 CPT: inconclusive; TDP1 cell noCPT: inactive; ELG1 repair inh: inconclusive; HT1080NT lethal: inactive; HT1080 IDH1KD tx: inactive; IL-1B inflam inh: inactive
